Records with an inconclusive call do not appear. Active and inactive are the calls of the source. The call rests on the fitted dose curve; in most records, active means well fitted activation curve with a large enough effect; inconclusive means small, poorly fitted or top-dose-only effect; inactive means no such curve, though single readings can be large or run the other way.
Potency means the concentration at half of the fitted maximal effect.

A short description of this test: qHTS for small molecules that induce genotoxicity in ELG1 expressing cells: Confirmatory Assay for Cherry-picked Compounds. Further: nearly all actives have a fitted effect of over 35% in size. The conditions noted are these: ELG1-luciferase reporter cells, luminescence, 16 h; series mostly up to 46.1 µM. The source says:
Cancer cells divide rapidly compared to normal cells in the body. During cell division, cancer cells need to duplicate their genome by DNA replication. The failure of genome duplication leads to cancer cells' death. Therefore, inhibitors of DNA replication could specifically kill cancer cells. Based on this concept, many chemotherapeutic agents were developed and have been used to treat cancer patients. However, there are a limited number of agents available in the clinical setting, and some of those that do exist have low efficacy and severe side effects. Therefore, if we can find the compounds that effectively block DNA replication either by directly damaging DNA or by inhibiting other cellular mechanisms, the options for cancer treatment will be broadened. We developed a quantitative high-throughput ELG1-luciferase reporter gene assay. Since the level of human ELG1 protein is enhanced in response to genetic stresses, increases in luciferase activity can be used to identify compounds that cause genetic stress. The data herein is the result of the confirmation assay against the cherry picked compounds selected from the primary qHTS (AID 504466). Activation is the desired outcome for this assay. NIH Chemical Genomics Center [NCGC] NIH Molecular Libraries Probe Centers Network [MLPCN] MLPCN Grant: MH092164 Assay Provider: Kyungjae Myung, National Human Genome Research Institute, NIH
For genotoxicity screening, 2,000 cells/ well (5 uL volume) were dispensed into white, solid-bottom 1536-well plates using a solenoid-based dispenser. Following transfer of 23 nL compound or DMSO vehicle by a pin tool, the plates were incubated 16 hr at 37 C, 5% CO2. Five microliter of ONE-Glo reagent (Promega) was then added to each plate. The assay plates were incubated for 30 min at room temperature followed by quantification of the luciferase activity using the PerkinElmer ViewLux CCD-based plate reader.
In the case of `CCCCCCCCCCCCCC(=O)O[C@@H]1[C@@H](C)[C@@]2(O)[C@H](C=C(CO)C[C@]3(O)C(=O)C(C)=C[C@@H]23)[C@@H]2C(C)(C)C12OC(C)=O` (some centres not stated), the Potency is 8.9 nM (active).

In the case of `CCCSc1ccc2nc(NC(=O)OC)[nH]c2c1`, the Potency is 8880 nM (active).

`C[C@@H]1C[C@@H]2[C@H]([C@H]3C=C(COC(=O)c4ccccc4)[C@@H](O)[C@]4(O)[C@@H](O)C(OC(=O)c5ccccc5)=C[C@@]14C3=O)C2(C)C`: the Potency was 500 nM (active).

As to `O=C(CCl)c1ccc(O)c(O)c1`, the Potency entry is “inactive”.

Regarding `C=C(C)[C@@]12OC3(c4ccccc4)O[C@@H]1[C@@H]1[C@@H]4O[C@]4(CO)[C@@H](O)[C@]4(O)C(=O)C(C)=C[C@H]4[C@@]1(O3)[C@H](C)[C@H]2OC(=O)/C=C/C=C/c1ccccc1`, the Potency is 50 nM (active).

Turning to `CCCC(=O)O[C@@H]1[C@@H](C)[C@@]2(O)[C@@H](C=C(CO)C[C@]3(O)C(=O)C(C)=C[C@@H]23)[C@@H]2C(C)(C)[C@]12OC(=O)CCC`, the Potency is 99.6 nM (active).

As to `CC(=O)OCC1=C[C@H]2[C@@H]3C(C)(C)[C@]3(OC(=O)Cc3ccccc3)C[C@@H](C)[C@]2(O)[C@@H]2C=C(C)C(=O)[C@@]2(O)C1`, the Potency was 396 nM (active).

For the origin of these results see PubChem BioAssay AID720565 (National Center for Advancing Translational Sciences (NCATS), 2013).
